Compound activity deposited in PubChem by National Center for Advancing Translational Sciences (NCATS).
D1 PAM = potentiators of human D1 dopamine receptor; P21728; HEK293 TREx D1 cells, calcium flux, dopamine EC20 potentiation; potentiation, % at 10 µM; actives 0.036% (n = 360,000); in the data active means potentiation above about 30%; further: 0% is about no effect
DRD3 antagonist = blocks the human D3 dopamine receptor; AID 652054; D3R cells, DiscoveRx beta-arrestin luminescence, antagonist mode; stronger effect = lower value; actives 2.5% (n = 360,000); P35462; max response, negative = inhibition, %; in the data active means max response below about -50%; inconclusive means no clear call, values can overlap the other calls; further: on the % scale 0 is the no-effect control and ±100 the full control effect
Target sequence (P35462 whole entry, looked up): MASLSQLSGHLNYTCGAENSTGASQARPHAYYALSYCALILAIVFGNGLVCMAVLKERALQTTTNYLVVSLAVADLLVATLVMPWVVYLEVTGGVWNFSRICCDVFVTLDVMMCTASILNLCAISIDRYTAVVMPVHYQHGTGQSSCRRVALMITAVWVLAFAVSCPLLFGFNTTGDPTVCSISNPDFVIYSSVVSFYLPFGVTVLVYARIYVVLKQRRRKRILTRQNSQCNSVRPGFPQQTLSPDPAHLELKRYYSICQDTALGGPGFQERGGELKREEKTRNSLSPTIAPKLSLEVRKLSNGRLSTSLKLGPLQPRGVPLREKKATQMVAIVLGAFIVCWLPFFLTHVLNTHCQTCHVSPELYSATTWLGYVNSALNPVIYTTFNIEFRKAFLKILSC
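Cells expressing the human receptor were seeded at 1500 cells/well, incubated overnight at 37 degrees C in 5% CO2, then exposed to library compounds with dopamine controls for 90 minutes at 37 degrees C before luminescent detection.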
D1 agonist = human D1 receptor agonism. P21728. HEK293 T-REx D1 cells, calcium flux, agonist mode. activation, % at 2 µM. actives 1% (n = 360,000). AID 504660; in the data active means activation above about 30%; further: 0% is about no effect
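Agonism was scored from calcium flux recorded over 180 s (1 read/s) after pintool compound addition, following a 10-cycle baseline. Cells were inducible force-coupled HEK293 TREx D1, plated overnight at 30 C and loaded with no-wash calcium dye.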
DRD3 agonist = D3 dopamine receptor (human) agonism | actives 0.58% (n = 410,000) | AID 652048 | P35462 | max activation, % | D3R DiscoveRx beta-arrestin cells, luminescence, 90 min; in the data active means max activation above about 30%; further: 0% is about no effect
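Cells at 1500/well, incubated overnight, then treated with pinned compounds (dopamine as control) for 90 min at 37 degrees C. DiscoveRx reagent added for 30 - 60 minutes at room temperature; luminescence read.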
D1 antagonist = antagonists of human D1 dopamine receptor | P21728 | HEK293 TREx D1 cells, calcium flux, dopamine EC80; stronger effect = lower value | activity change, negative = inhibition, % at 10 µM | actives 3.2% (n = 360,000); in the data active means activity change below about -30%; further: on the % scale 0 is the no-effect control and ±100 the full control effect
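Antagonism measured as reduced calcium response to an EC80 dopamine addition following 180 s compound pre-read; cells were inducible HEK293 Trex D1 plated overnight at 30 C, read kinetically at 1 cycle/sec.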
Active calls of the source: *; u = inconclusive; x = not tested or not shown; ! = not active in a repeat. Compounds with a hit are over-represented: about 6.1% of the library has one in this group of screens.

SMILES	D1 PAM	DRD3 antagonist	D1 agonist	DRD3 agonist	D1 antagonist
O=C(COc1ccccc1Cl)NNC(=O)c1cc(S(=O)(=O)N2CCOCC2)ccc1N1CCCC1	-14	7	1	3	-32*
O=C(NCCCl)c1ccc(OCc2ccccc2)cc1Cl	-5	8	57*	3	-10
COc1cccc2c1C(=O)c1c(O)c3c(c(O)c1C2=O)C[C@@](O)(C(C)=O)C[C@@H]3O[C@H]1C[C@H](N)[C@H](O)[C@H](C)O1	-3	-78*	44*	-59	12
CCC(=O)c1ccccc1OCCCN1CCC(Cc2ccccc2)CC1	-7	-102*	16	-25	-19
NCCc1c(-c2ccccc2)n(-c2ccccc2)c2ccccc12	1	-26	102*	-17	21
Cc1cc2oc(C(=O)Nc3ccc(S(N)(=O)=O)cc3)cc(=O)c2cc1C	-2	x	0	7	-58*
CC(=O)NS(=O)(=O)c1ccc(NC(=S)NC(=O)c2ccco2)cc1	0	-110*	2	-8	1
Cc1ccccc1NS(=O)(=O)c1ccc(C(=O)N2CCC2)cc1	5	-19	-1	-11	-63*
CCOC(=O)c1ccc(NC(=O)c2nc[nH]c2C(=O)NCCCCCNC(=O)OC(C)(C)C)cc1	-6	116	4	52*	-28
CCCn1c(=O)c2sccc2n2c(CCCC(=O)Nc3ccccc3OCC)nnc12	1	x	1	7	-1
COc1cc(NC(=O)c2c(-c3ccc(C)cc3)nnc3ccccc23)cc(OC)c1OC	-6	x	4	-11	8
CN1CCN(CCOC2Cc3ccccc3Sc3ccc(Cl)cc32)CC1 (stereo unspecified)	-21	-63*	29	-8	-66*
Cc1cc(C)cc(OCC(=O)NCC(c2ccc(Cl)cc2)N2CCCCC2)c1 (stereo unspecified)	2	x	5	-8	18
O=C(c1ccccc1)c1ccc(C(=O)N2CCCC(C(F)(F)F)C2)cc1 (stereo unspecified)	-6	u	9	4	-16
Cc1cccc(-n2ncc3c(NCc4ccccc4)ncnc32)c1	-8	17	3	1	-89*
COc1ccc(Cl)cc1NC(=O)NCC1CCN(Cc2cc(C)ccc2C)CC1	-9	-85*	30	-1	-31*
COc1ccc(C(=O)NCC(c2ccco2)S(=O)(=O)c2cccs2)cc1 (stereo unspecified)	-3	x	0	3	x
CC(C)c1ccccc1NC(=O)CN1C(=O)c2cccc3cccc1c23	-5	x	2	-4	-12
Cc1cccc2sc(N(Cc3cccnc3)C(=O)c3cccs3)nc12	0	x	-1	-8	x
CCN(CC)c1ccc(N=Nc2nn(C)c(C)c2[N+](=O)[O-])cc1	10	-59*	2	-14	7
CCc1nc2ccc(C(=O)NC3CCN(Cc4ccccc4)CC3)cn2c1N(C)Cc1cccs1	x	-77*	x	-29	x
CC(=O)c1ccc(NC(=O)c2nn(C)c3c2COc2ccccc2-3)cc1	-1	x	3	3	5
CCOCCCNC(=O)c1ccc2c(=O)n(CCc3ccc(OC)c(OC)c3)c(=O)[nH]c2c1	-1	x	2	3	-6
c1ccc(-c2cnc(SCCN3CCOCC3)n2CC2CCCO2)cc1 (stereo unspecified)	-2	-57*	2	-2	-15
C/C(=C\C=C(C#N)C#N)c1cc(C#N)c(N)o1	-9	-26	63*	-9	21
SMILES	D1 PAM	DRD3 antagonist	D1 agonist	DRD3 agonist	D1 antagonist
CCNC(=S)N(Cc1ccccc1)Cc1nc2ccccc2c(=O)[nH]1	-12	9	6	2	-31*
COc1ccccc1CNC(=O)C1CCN(C(=O)N(C)C)CC1	-2	17	2	11	-38*
COc1ccc(NC(=O)c2ncoc2-c2ccco2)cc1Cl	3	x	1	-5	-5
CCCCNc1ccc(C(=O)OCCN(CC)CC)cc1	x	x	x	-8	x
O=C(OCCN1C(=O)c2ccccc2C1=O)c1cc(S(=O)(=O)N2CCOCC2)ccc1F	-6	0	0	-3	-24
CC1(C(=O)Nc2ccc(Cl)c(Cl)c2)CCN1C(=O)CC(c1ccccc1)c1ccccc1 (stereo unspecified)	x	-19	x	-8	x
COc1ccc(Cn2ccnc2SCC(=O)NC2CCCC2)cc1	4	3	6	-3	-67*!
CCc1nc2ccc(C(=O)NCCCn3ccnc3)cn2c1N(C)Cc1cc2ccccc2s1	x	17	x	3	x
Cc1ccc(S(=O)(=O)C(CNC(=O)C(=O)NCCc2ccc(Cl)cc2)c2cccs2)cc1 (stereo unspecified)	-4	x	7	7	x
O=C(Nc1ccccc1)Nc1cc(OCC(F)(F)F)cc(OCC(F)(F)F)c1	-10	22	22	10	-33*
Cc1nc2sc(C(=O)N(C)c3ccccc3)c(NC(=O)c3ccccc3Cl)c2c(C)c1C	-1	x	1	6	1
CC1(C)CC2(CCO1)OC(=O)CC2C(=O)Nc1cccc2ccccc12 (stereo unspecified)	1	12	1	2	6
O=C(O)c1ccc(Cl)c(S(=O)(=O)Nc2ccc(S(=O)(=O)N3CCCC3)cc2)c1	x	0	x	6	x
CCOc1ccccc1NC(=O)c1c(Br)cnn1C	-6	15	2	35*	12
CCN(CC)CCOC(=O)C1(c2ccccc2)CCCC1	8	-19	13	-20	-8
COc1ccc(N2CCN(C(c3ccccc3)c3nnnn3C(C)(C)C)CC2)cc1 (stereo unspecified)	x	-11	x	6	x
COc1ccc(NC(=O)C2(S(=O)(=O)c3ccc(C)cc3)CC2)c(OC)c1	1	x	0	4	8
CCOc1ccc(-c2nnc(NC(=O)Cc3ccc(OC)cc3)o2)cc1	-7	-10	1	-6	7
CC(C)NCC(O)(c1ccc(Cl)cc1)c1ccc(Cl)cc1	-2	2	14	-3	10
COc1ccc2cc(C(=O)Nc3ccc(Cl)cc3)sc(=O)c2c1OC	1	-69*	4	-29	23
C#CCOCCOCCOCCNc1nc(N2CCN(C(=O)CCCCCCCCCCNC(=O)[C@@H](CCSC)n3cc(CCO)nn3)CC2)nc(N2CCN(C(=O)CCCCCCCCCCNC(=O)[C@H](CO)n3cc(CCCCCN)nn3)CC2)n1	-6	68	3	9	-39*
Cc1ccc(NC(=O)CSc2nc3ccc(NC(=O)c4cccs4)cc3s2)c(C)c1	-1	x	0	-4	-17
